# Tests used:
# Assay in all cases: DAPPL (digital affinity profiling via proximity ligation, sequencing); 10 mM Tris-HCl pH 7.5, 50 mM NaCl, 1 mM DTT, 4% glycerol, room temperature, 30 min; GST-TFs on glutathione beads, 16-mer random dsDNA library, 0.1% formaldehyde crosslink after washing; high values mean tight binding
# [1] = biological target: T1, FEV (Homo sapiens, UniProt Q99581 1-238); details: protein: recombinant; tags: N-terminal GST; dsDNA, one strand shown
# T1 sequence: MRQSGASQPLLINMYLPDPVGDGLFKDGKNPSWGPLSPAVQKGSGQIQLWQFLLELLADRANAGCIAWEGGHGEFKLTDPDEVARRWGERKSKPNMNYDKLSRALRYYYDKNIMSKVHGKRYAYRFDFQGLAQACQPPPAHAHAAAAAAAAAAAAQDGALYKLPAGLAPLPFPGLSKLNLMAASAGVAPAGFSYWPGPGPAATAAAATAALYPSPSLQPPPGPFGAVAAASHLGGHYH
# Outline: (§1)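 Binding signal is each hexamer's read frequency for a factor divided by its frequency in the tag-only sample. The factors were GST-fused human transcription factors from yeast, captured on glutathione beads, DNA-barcoded and pooled with that sample. Pools were incubated with 200 nmole of a random double-stranded 16-mer DNA library in Tris/NaCl/DTT/glycerol buffer at room temperature for 30 min, then washed, crosslinked with 0.1% formaldehyde, proximity-ligated with BsaI/T4 ligase (1 h, 37 °C), PCR-amplified and sequenced on an Illumina NextSeq500.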
# [2] = biological target: ETV5 (Homo sapiens, UniProt P41161 1-510); details: protein: recombinant; tags: N-terminal GST; dsDNA, one strand shown
# ETV5, sequence (P41161 whole entry): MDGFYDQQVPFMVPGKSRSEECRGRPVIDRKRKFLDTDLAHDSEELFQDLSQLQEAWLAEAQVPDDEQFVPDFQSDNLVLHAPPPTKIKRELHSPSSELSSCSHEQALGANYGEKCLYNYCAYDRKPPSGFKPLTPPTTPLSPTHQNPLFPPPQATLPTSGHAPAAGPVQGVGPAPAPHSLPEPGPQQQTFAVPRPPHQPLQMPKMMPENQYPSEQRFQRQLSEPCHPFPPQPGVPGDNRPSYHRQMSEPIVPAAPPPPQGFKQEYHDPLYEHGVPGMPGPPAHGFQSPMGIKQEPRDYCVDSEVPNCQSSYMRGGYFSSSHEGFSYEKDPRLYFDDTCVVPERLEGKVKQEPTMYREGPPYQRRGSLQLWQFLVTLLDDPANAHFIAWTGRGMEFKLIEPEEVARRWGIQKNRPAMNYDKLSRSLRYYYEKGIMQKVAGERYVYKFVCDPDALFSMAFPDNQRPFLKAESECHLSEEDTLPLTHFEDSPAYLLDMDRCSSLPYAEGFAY
# Outline: as §1
# [3] = biological target: HSF1 (Homo sapiens, UniProt Q00613 1-529); details: protein: recombinant; tags: N-terminal GST; chain copies: 3; dsDNA, one strand shown
# HSF1, sequence (Q00613 whole entry): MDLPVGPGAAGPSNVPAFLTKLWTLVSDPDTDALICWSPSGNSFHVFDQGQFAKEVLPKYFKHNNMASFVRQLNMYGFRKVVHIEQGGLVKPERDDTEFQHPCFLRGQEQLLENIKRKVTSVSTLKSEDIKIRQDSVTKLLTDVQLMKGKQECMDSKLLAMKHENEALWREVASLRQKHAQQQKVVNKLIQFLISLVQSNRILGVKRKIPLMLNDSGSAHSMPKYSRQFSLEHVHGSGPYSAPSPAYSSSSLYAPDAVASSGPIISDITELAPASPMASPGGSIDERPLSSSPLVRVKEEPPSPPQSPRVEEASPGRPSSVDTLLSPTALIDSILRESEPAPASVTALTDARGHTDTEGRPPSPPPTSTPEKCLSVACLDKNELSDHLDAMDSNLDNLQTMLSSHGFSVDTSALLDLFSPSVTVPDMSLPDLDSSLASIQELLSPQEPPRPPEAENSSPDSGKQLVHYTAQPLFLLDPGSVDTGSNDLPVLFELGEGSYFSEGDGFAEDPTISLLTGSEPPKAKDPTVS
# Outline: as §1
# [4] = biological target: T2, SPIC (Homo sapiens, UniProt Q8N5J4 1-248); details: protein: recombinant; tags: N-terminal GST; dsDNA, one strand shown
# T2 sequence: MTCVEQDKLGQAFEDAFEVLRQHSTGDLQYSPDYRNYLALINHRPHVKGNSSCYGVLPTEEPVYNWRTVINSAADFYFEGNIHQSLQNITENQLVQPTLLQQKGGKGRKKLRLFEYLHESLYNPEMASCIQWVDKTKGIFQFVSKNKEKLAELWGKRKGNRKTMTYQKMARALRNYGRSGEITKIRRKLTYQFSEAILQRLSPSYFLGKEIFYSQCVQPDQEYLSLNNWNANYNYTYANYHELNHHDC
# Outline: as §1
# [5] = biological target: ELF4 (Homo sapiens, UniProt Q99607 1-663); details: protein: recombinant; tags: N-terminal GST; dsDNA, one strand shown
# ELF4, sequence (Q99607 whole entry): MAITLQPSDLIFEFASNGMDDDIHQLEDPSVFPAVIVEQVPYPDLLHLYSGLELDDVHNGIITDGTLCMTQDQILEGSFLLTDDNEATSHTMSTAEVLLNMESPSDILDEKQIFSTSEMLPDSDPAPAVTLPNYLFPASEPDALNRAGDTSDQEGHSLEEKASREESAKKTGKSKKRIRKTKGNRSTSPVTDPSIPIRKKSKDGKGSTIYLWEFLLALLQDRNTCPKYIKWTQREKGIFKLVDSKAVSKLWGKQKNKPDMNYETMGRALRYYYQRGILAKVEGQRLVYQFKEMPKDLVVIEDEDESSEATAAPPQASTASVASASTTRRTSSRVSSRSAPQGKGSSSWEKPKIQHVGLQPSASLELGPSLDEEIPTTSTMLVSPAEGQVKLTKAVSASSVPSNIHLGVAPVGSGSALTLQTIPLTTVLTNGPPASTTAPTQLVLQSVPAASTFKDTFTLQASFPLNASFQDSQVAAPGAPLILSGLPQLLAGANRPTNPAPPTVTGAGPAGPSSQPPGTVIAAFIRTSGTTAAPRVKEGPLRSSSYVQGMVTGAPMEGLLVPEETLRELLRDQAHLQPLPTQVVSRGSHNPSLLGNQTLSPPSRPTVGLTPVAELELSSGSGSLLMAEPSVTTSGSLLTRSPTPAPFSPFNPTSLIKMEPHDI
# Outline: as §1
# [6] = biological target: T3, ELK4 (Homo sapiens, UniProt P28324-2 1-405); details: protein: recombinant; tags: N-terminal GST; dsDNA, one strand shown
# T3 sequence: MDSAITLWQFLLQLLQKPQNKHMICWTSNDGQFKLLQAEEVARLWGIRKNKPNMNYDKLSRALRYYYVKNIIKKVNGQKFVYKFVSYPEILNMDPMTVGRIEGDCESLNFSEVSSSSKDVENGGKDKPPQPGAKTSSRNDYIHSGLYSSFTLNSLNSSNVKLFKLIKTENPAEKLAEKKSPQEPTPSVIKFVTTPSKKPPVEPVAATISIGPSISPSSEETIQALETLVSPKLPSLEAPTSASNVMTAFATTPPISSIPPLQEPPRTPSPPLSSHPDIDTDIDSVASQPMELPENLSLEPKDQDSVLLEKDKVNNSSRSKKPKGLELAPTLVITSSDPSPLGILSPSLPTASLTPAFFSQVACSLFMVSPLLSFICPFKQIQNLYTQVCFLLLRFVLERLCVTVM
# Outline: as §1
# [7] = biological target: T4, ETV2 (Homo sapiens, UniProt O00321 1-342); details: protein: recombinant; tags: N-terminal GST; dsDNA, one strand shown
# T4 sequence: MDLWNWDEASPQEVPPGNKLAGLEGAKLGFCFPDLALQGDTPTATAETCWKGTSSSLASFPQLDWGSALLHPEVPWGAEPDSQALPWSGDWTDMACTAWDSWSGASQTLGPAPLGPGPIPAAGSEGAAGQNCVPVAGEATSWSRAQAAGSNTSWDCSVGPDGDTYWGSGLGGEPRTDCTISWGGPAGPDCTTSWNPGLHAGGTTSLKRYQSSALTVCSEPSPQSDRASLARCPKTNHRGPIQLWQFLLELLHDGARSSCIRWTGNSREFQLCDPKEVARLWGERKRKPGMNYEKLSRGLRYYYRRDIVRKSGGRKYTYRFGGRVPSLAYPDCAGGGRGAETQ
# Outline: as §1
# [8] = biological target: CRX (Homo sapiens, UniProt O43186 1-299); details: protein: recombinant; tags: N-terminal GST; dsDNA, one strand shown
# CRX, sequence (O43186 whole entry): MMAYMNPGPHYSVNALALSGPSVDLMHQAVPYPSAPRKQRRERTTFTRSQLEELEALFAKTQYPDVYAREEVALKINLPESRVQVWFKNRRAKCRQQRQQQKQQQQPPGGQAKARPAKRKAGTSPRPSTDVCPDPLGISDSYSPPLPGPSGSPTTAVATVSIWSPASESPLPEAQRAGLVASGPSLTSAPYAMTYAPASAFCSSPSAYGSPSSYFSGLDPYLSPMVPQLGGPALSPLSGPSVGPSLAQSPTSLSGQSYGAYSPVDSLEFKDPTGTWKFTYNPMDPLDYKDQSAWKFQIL
# Outline: as §1
# [9] = biological target: ETV1 (Homo sapiens, UniProt P50549 1-477); details: protein: recombinant; tags: N-terminal GST; dsDNA, one strand shown
# ETV1, sequence (P50549 whole entry): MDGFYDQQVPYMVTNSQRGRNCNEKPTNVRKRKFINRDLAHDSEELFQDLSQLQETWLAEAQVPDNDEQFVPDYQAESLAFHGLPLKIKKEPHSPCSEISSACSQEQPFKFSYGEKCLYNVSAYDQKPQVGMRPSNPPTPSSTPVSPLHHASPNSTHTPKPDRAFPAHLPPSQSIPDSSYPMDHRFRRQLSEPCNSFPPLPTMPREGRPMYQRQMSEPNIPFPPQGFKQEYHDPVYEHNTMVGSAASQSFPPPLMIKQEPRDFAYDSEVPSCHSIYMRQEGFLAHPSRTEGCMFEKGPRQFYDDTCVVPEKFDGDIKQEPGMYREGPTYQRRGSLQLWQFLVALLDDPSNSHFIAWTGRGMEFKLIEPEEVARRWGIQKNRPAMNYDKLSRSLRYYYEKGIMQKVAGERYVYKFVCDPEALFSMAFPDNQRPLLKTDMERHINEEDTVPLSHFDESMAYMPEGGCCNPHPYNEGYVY
# Outline: as §1
# [10] = biological target: T5, ERF (Homo sapiens, UniProt P50548 1-548); details: protein: recombinant; tags: N-terminal GST; dsDNA, one strand shown
# T5 sequence: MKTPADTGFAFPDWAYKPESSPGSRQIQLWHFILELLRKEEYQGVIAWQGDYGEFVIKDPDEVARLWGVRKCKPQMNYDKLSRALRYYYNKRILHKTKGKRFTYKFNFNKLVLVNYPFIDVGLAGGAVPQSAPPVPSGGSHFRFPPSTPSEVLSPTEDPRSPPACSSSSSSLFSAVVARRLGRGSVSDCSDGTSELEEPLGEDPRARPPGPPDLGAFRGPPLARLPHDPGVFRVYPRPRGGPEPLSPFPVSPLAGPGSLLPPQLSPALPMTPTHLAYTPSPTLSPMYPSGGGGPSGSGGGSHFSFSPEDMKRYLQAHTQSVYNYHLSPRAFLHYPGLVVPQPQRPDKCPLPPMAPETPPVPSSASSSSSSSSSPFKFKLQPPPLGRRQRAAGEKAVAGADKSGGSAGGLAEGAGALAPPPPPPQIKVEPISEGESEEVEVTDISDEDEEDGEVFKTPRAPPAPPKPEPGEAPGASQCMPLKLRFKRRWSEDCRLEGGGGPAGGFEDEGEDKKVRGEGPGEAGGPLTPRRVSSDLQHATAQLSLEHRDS
# Outline: as §1
# [11] = biological target: T6, ETV3L (Homo sapiens, UniProt Q6ZN32 1-361); details: protein: recombinant; tags: N-terminal GST; dsDNA, one strand shown
# T6 sequence: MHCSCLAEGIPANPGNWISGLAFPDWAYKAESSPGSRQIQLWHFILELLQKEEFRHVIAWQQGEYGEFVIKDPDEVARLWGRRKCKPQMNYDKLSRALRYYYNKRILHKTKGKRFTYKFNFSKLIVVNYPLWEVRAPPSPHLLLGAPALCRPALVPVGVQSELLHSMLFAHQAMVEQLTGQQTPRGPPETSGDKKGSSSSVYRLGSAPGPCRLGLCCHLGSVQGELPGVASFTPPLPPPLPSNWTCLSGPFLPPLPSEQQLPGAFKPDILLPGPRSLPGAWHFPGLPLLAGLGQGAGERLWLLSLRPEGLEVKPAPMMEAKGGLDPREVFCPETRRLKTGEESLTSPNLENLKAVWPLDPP
# Outline: as §1
# [12] = biological target: T7, ETS2 (Homo sapiens, UniProt P15036 1-469); details: protein: recombinant; tags: N-terminal GST; dsDNA, one strand shown
# T7 sequence: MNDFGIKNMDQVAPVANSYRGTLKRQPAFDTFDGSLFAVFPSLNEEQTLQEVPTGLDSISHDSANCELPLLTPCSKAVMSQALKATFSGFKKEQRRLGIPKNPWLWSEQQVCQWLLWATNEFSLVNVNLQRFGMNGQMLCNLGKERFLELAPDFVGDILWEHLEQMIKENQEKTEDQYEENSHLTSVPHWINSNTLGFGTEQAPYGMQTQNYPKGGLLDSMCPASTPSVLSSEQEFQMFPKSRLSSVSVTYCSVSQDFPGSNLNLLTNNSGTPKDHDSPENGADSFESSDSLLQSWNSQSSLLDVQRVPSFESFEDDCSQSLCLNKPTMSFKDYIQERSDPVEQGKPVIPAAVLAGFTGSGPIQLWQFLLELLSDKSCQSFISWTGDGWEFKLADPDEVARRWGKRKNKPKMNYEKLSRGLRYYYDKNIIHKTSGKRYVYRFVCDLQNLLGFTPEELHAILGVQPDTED
# Outline: as §1
# [13] = biological target: T8, SPDEF (Homo sapiens, UniProt O95238 1-335); details: protein: recombinant; tags: N-terminal GST; dsDNA, one strand shown
# T8 sequence: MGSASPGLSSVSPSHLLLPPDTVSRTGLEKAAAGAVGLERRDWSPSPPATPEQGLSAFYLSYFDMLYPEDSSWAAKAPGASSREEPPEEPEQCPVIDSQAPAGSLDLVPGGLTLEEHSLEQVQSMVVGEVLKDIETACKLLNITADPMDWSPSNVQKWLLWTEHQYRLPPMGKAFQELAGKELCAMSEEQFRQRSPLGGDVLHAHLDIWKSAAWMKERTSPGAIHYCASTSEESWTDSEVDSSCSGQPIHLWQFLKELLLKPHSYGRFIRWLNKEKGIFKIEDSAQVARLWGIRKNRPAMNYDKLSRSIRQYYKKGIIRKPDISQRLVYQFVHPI
# Outline: as §1
# [14] = biological target: T9, ETV7 (Homo sapiens, UniProt Q9Y603 1-341); details: protein: recombinant; tags: N-terminal GST; dsDNA, one strand shown
# T9 sequence: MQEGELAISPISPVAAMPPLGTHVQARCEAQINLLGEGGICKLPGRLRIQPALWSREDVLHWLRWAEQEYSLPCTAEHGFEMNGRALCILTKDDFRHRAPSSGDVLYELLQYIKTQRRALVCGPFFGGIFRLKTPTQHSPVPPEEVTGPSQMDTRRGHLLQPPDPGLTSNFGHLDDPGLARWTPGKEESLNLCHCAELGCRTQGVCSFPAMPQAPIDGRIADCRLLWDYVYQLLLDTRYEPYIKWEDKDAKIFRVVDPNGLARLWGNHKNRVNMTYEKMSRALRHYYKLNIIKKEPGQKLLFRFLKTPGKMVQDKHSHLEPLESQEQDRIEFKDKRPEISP
# Outline: as §1
# [15] = biological target: T10, ETV3 (Homo sapiens, UniProt P41162-2 1-143); details: protein: recombinant; tags: N-terminal GST; dsDNA, one strand shown
# T10 sequence: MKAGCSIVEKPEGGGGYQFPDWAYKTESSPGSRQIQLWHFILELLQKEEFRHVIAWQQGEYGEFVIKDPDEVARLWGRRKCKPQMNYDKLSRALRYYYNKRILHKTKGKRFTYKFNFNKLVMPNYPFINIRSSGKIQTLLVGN
# Outline: as §1
# [16] = biological target: ETV6 (Homo sapiens, UniProt P41212 1-452); details: protein: recombinant; tags: N-terminal GST; dsDNA, one strand shown
# ETV6, sequence (P41212 whole entry): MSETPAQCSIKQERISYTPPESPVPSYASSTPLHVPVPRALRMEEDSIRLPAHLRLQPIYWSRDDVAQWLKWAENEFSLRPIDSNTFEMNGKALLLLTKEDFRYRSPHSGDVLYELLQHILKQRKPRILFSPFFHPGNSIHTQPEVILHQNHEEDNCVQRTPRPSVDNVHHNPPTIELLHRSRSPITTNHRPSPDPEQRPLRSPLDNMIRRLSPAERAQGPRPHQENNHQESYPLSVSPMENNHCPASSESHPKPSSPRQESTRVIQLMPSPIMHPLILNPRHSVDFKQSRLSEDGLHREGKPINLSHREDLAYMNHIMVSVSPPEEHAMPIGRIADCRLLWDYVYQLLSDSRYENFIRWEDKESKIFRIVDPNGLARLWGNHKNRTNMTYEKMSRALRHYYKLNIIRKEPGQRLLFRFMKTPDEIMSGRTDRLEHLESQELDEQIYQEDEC
# Outline: as §1
# [17] = biological target: T11, ELF5 (Homo sapiens, UniProt Q9UKW6-2 1-255); details: protein: recombinant; tags: N-terminal GST; dsDNA, one strand shown
# T11 sequence: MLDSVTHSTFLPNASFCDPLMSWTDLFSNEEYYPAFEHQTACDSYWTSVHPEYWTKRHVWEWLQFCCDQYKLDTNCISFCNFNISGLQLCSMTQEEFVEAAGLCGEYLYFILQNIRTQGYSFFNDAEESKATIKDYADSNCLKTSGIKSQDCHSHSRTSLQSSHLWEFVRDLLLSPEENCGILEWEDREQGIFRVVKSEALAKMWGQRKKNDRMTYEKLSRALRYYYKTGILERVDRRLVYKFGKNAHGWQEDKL
# Outline: as §1
sequence,measurement,setting,value
TTAGAA,binding signal,[1],"1.02 fold enrichment (6-mer frequency, TF over GST control)"
same,binding signal,[2],"1.01 fold enrichment (6-mer frequency, TF over GST control)"
same,binding signal,[3],"1.93 fold enrichment (6-mer frequency, TF over GST control)"
same,binding signal,[4],"1.25 fold enrichment (6-mer frequency, TF over GST control)"
same,binding signal,[5],"1.04 fold enrichment (6-mer frequency, TF over GST control)"
same,binding signal,[6],"1.1 fold enrichment (6-mer frequency, TF over GST control)"
same,binding signal,[7],"1.13 fold enrichment (6-mer frequency, TF over GST control)"
same,binding signal,[8],"2.08 fold enrichment (6-mer frequency, TF over GST control)"
same,binding signal,[9],"1.11 fold enrichment (6-mer frequency, TF over GST control)"
same,binding signal,[10],"1.1 fold enrichment (6-mer frequency, TF over GST control)"
same,binding signal,[11],"1.07 fold enrichment (6-mer frequency, TF over GST control)"
same,binding signal,[12],"1.08 fold enrichment (6-mer frequency, TF over GST control)"
same,binding signal,[13],"1 fold enrichment (6-mer frequency, TF over GST control)"
same,binding signal,[14],"1.08 fold enrichment (6-mer frequency, TF over GST control)"
same,binding signal,[15],"1.06 fold enrichment (6-mer frequency, TF over GST control)"
same,binding signal,[16],"1.15 fold enrichment (6-mer frequency, TF over GST control)"
TTCACA,binding signal,[1],"1.17 fold enrichment (6-mer frequency, TF over GST control)"
same,binding signal,[2],"1.16 fold enrichment (6-mer frequency, TF over GST control)"
same,binding signal,[3],"1.04 fold enrichment (6-mer frequency, TF over GST control)"
same,binding signal,[4],"1.08 fold enrichment (6-mer frequency, TF over GST control)"
same,binding signal,[5],"1.17 fold enrichment (6-mer frequency, TF over GST control)"
same,binding signal,[6],"1.28 fold enrichment (6-mer frequency, TF over GST control)"
same,binding signal,[7],"1.28 fold enrichment (6-mer frequency, TF over GST control)"
same,binding signal,[9],"1.25 fold enrichment (6-mer frequency, TF over GST control)"
same,binding signal,[10],"1.26 fold enrichment (6-mer frequency, TF over GST control)"
same,binding signal,[11],"1.21 fold enrichment (6-mer frequency, TF over GST control)"
same,binding signal,[12],"1.23 fold enrichment (6-mer frequency, TF over GST control)"
same,binding signal,[13],"1.25 fold enrichment (6-mer frequency, TF over GST control)"
same,binding signal,[14],"1.29 fold enrichment (6-mer frequency, TF over GST control)"
same,binding signal,[17],"1.12 fold enrichment (6-mer frequency, TF over GST control)"
same,binding signal,[15],"1.13 fold enrichment (6-mer frequency, TF over GST control)"
same,binding signal,[16],"1.13 fold enrichment (6-mer frequency, TF over GST control)"
